# From the supplement of paper PMC7156485
# ± gives the standard deviation of the averaged measurements.
# Tested on: HCC1569
# Experiment: cell number relative to DMSO (% of DMSO); higher = more cells (less growth inhibition / toxicity)
# Conditions: concentration: 10 µM; 24 h
# Outline: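 In 384-well plates holding 800 HCC1569 or TDF cells per well in RPMI with 10% FBS, compounds were tested at 10 µM for 24 h at 37 °C in triplicate. Fixation used 3.7% formaldehyde. Staining used a rabbit anti-H1.0 antibody with an AlexaFluor 647 secondary, plus DAPI. Each value, H1.0 nuclear intensity or cell number, is a median of replicates shown as percent of the plate control, and HCC1569 values were smoothed for positional effects.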
# 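Also: TDF denotes transformed human dermal fibroblasts of mesenchymal origin.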
row,Compound,cell number
1,CC(C)NCC(O)COc1ccc(CC(N)=O)cc1 (centres undefined) [Atenolol],99.9
2,NCCCC(=O)O,109
3,CN1CCN(c2c(F)cc3c(=O)c(C(=O)O)cn(CCF)c3c2F)CC1 [Fleroxacin],101
4,COC(=O)C1=COC(C)C2CN3CCc4c([nH]c5ccccc45)C3CC12 (centres undefined) [Teterahydroalstonine],102
5,NCC1OC(OC2C(N)CC(N)C(OC3OC(CO)C(O)C(N)C3O)C2O)C(O)C(O)C1O.O=S(=O)(O)O (centres undefined) [Kanamycin sulfate],99.5
6,CCCCCCCCCCCCCCCCCC(=O)NCC(COP(=O)([O-])OCC[N+](C)(C)C)OCC (racemic) [rac-2-Ethoxy-3-octadecanamido-1-propylphosphocholine],39
7,CC1(C)SC2C(NC(=O)C(N)c3ccc(O)cc3)C(=O)N2C1C(=O)O (centres undefined) [Amoxicillin],107
8,Cc1ncc(Cl)cc1NCc1ccc(C(=O)N[C@@H](CC2CCCC2)C(=O)NC2CC2)s1,96.6
9,NCC1OC(OC2C(CO)OC(OC3C(O)C(N)CC(N)C3OC3OC(CO)C(O)C(O)C3N)C2O)C(N)C(O)C1O.O=S(=O)(O)O (centres undefined) [Paromomycin sulfate],105
10,COc1ccc(CN(CCN(C)C)c2ccccn2)cc1.O=C(O)C=CC(=O)O [Pyrilamine maleate],103
11,CC(C=CC1=C(C)CCCC1(C)C)=CC=CC(C)=CC(=O)O [13-cis-retinoic acid],102
12,O=C(C=Cc1ccc(O)c(O)c1)OC1CC(O)(C(=O)O)CC(O)C1O (centres undefined) [Chlorogenic acid],100
13,CCCCCCCCCCCCCCCC(=O)O [Hexadecanoic acid],97.3
14,CCCCc1oc2ccccc2c1C(=O)c1cc(I)c(OCCN(CC)CC)c(I)c1.Cl [Amiodarone.HCl],99.7
15,N=c1ccn2c(n1)OC1C(O)C(CO)OC12 (centres undefined) [Cyclocytidine],76.4
16,CN1CCN2c3ccccc3Cc3ccccc3C2C1.Cl (centres undefined) [Mianserin hydrochloride],105
17,O=C(C=Cc1ccc(O)c(O)c1)OC(Cc1ccc(O)c(O)c1)C(=O)O (centres undefined) [Rosmarinic acid],104 ± 2.8
18,Cc1cc(=O)oc2cc(O)ccc12 [4-Methylumbelliferone],103
19,"CC(=O)C(C)=O [2,3-Butanedione]",103
20,O=C(Nc1ccc(Cl)cc1)Nc1cccc(-c2cccc(N3CCCC3)n2)c1,96

row,Compound,cell number
1,C[n+]1ccccc1CC(=O)c1ccc(Br)cc1.[I-] [2-[2-(4-bromophenyl)-2-oxoethyl]-1-methylpyridinium iodide],98.7
2,Fc1ccc(-c2nc3n(c2-c2ccncc2)CCS3)cc1,95.4
3,Fc1ccc(-c2c3cccc(C(F)(F)F)c3nn2Cc2ccc(F)cc2Cl)cc1,100
4,Cc1ccc([N+](=O)[O-])cc1S(=O)(=O)N(C)N=Cc1cnc2ccc(Br)cn12,52
5,COc1cc(OC)c(C=C2C(=O)Nc3ccccc32)c(OC)c1,63.1
6,"CCC1C(=O)OCC1Cc1cncn1C.Cl (single isomer, unassigned; (+)) [(+)-Pilocarpine hydrochloride]",97.7
7,O=NN(CCCl)C(=O)NC1CCCCC1 [Lomustine],104
8,NC1CCN(c2c(F)cc3c(=O)c(C(=O)O)cn(C4CC4)c3c2Cl)C1 (centres undefined) [Clinafloxacin],103
9,CCOC(=O)[C@H](CCc1ccccc1)N[C@@H](C)C(=O)N1CCC[C@H]1C(=O)O.O=C(O)C=CC(=O)O,102
10,CN(C)CCC(CSc1ccccc1)Nc1ccc(S(=O)(=O)NC(=O)c2ccc(N3CCN(Cc4ccccc4-c4ccc(Cl)cc4)CC3)cc2)cc1[N+](=O)[O-] (centres undefined),30.5
11,CC[N+](C)(C)c1cccc(O)c1.[Cl-] [Edrophonium chloride],102
12,CC#CC1(O)CCC2C3CCC4=CC(=O)CCC4=C3C(c3ccc(N(C)C)cc3)CC21C (centres undefined) [Mifepristone],101 ± 8.2
13,Clc1ccc(COC(Cn2ccnc2)c2ccc(Cl)cc2Cl)c(Cl)c1 (centres undefined) [Miconazole],96.8
14,"Cn1nc2c3c(cccc31)C(=O)c1ccccc1-2 [JNK Inhibitor,                    Negative Control]",102
15,O=c1cc(-c2ccccc2)oc2cc(O)ccc12 [7-Hydroxyflavone],103
16,CC(=O)Oc1ccccc1C(=O)O [Acetylsalicylic acid],101
17,"CN(C)C(=O)Nc1cccc(-c2ccc(N(C)C)cc2)c1 [3-(4'-(dimethylamino)-[1,1'-biphenyl]-3-yl)-1,1-dimethylurea]",101
18,O=C(O)c1cc(O)ccc1O [Gentisic acid],104
19,CN(CC=CC#CC(C)(C)C)Cc1cccc2ccccc12.Cl,96.4
